Measured values: article PMC4336329 (PLoS ONE, 2015)
Among all 310,000 compounds or so, about 14,000 (4.5%) showed an effect of 50% or more. Effects have a minus sign here. This excerpt belongs to a sample that is enriched for strong results.

target: human ether-à-go-go-related gene (hERG) potassium channel (human, UniProt Q12809); assay: primary screen, population patch clamp on CHO cells stably expressing hERG; higher = less effect of the substance
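Also: peak tail current of the secondary pulse compared with the same well before compound.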

Sequence of human ether-à-go-go-related gene (hERG) potassium channel (Q12809 whole entry, looked up): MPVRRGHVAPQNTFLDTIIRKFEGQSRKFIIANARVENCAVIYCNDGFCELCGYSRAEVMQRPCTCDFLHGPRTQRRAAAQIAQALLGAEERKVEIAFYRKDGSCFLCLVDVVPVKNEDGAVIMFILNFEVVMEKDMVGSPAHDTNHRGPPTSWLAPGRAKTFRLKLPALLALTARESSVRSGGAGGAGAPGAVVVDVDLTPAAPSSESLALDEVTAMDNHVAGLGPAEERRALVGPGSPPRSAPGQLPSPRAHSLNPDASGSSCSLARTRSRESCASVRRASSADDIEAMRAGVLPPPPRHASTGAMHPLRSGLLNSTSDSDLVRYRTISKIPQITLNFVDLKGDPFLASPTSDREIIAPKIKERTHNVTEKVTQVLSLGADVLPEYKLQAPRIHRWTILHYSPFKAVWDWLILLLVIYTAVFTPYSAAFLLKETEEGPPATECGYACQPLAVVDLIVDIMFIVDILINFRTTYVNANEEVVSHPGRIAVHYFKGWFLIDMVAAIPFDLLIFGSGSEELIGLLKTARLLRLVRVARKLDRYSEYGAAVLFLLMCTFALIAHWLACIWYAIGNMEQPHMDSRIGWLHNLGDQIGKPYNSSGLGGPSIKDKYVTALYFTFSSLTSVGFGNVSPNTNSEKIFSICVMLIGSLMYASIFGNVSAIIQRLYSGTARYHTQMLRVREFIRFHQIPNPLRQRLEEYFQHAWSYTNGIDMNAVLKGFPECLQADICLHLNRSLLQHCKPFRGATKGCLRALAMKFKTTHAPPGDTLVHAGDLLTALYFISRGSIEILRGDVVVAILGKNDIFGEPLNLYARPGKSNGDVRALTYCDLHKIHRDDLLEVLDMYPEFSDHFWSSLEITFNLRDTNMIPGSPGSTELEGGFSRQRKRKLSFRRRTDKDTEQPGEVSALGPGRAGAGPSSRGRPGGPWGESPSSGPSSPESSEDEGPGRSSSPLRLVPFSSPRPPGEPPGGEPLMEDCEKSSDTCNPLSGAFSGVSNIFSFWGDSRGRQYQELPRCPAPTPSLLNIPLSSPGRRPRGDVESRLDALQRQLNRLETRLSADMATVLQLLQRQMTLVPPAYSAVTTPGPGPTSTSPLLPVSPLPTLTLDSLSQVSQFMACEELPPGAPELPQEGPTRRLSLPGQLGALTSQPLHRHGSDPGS

| SMILES | hERG current change (%, negative = inhibition) at 10uM |
| --- | --- |
| O=C(c1ccc2ccccc2n1)N1CCN(c2ccccc2O)CC1 | -0.197% |
| Nc1ccc(Br)c[n+]1Cc1cccc2cccnc12.[Br-] | -51.6% |
| COCCn1c(SCC(=O)N2CCc3ccccc3C2)nc2ccccc2c1=O | -43.8% |
| CNCCc1c[nH]c2ccc(O)cc12.O=C(O)C(=O)O | 17.7% |
| Cc1cc(C(=O)N/N=C/c2sc(N3CCOCC3)nc2-c2ccccc2)c(C)o1 | 8.26% |
| COc1ccccc1/C=C/CN1CCCCC1 | -2.31% |
| CCOc1ccc(N2CC(C(=O)N3CCN(c4ccccn4)CC3)CC2=O)cc1 (centres unmarked) | -59% |
| O=C(CCSc1nnc(-c2ccncc2)o1)Nc1ccccc1Cl | -10.9% |
| COc1ccc(CCN(C)CCCC(C#N)(c2cc(OC)c(OC)c(OC)c2)C(C)C)cc1OC.Cl (centres unmarked) | -64.1% |
| O=C(c1cc2c(=O)oc3ccccc3c2s1)N1CCOCC1 | -0.51% |
| O=C(O)[C@H]1CCCN1S(=O)(=O)c1cccc2cccnc12 | 0.132% |
| CC1CCN(S(=O)(=O)c2ccc(Oc3ccc([N+](=O)[O-])cc3)cc2)CC1 | -21.7% |
| COc1ccc(CCNC(=O)CCC(=O)N2CCOc3ccc(Cl)cc32)cc1OC | -20.2% |
| CCOC(=O)c1nn(-c2ccccc2)c(=O)cc1SC(C)C | -19.1% |
| O=C(CCN1C(=O)[C@@H]2Cc3ccccc3CN2C1=O)N[C@@H](Cc1ccccc1)C(=O)O | 8.75% |
| Cc1ccc(C)c(N2CCN(C(=O)CCS(=O)(=O)c3cccc4nonc34)CC2)c1 | -25.4% |
| C(=N\N1CCN(c2ccccn2)CC1)/c1ccccn1 | 13.5% |
| COc1cc(Nc2c3c(nc4ccccc24)CCCC3)cc(OC)c1OC | -65.9% |
| Cc1ccccc1C(=O)NC1CC2CCC(C1)N2Cc1ccccc1 (centres unmarked) | -25% |
| Cc1ccc(C)c(CN2CCC(n3nnc4cc(F)ccc43)CC2)c1 | -21.2% |
| CCCCn1c(C)cc(/C=C(\C#N)C(=O)O)c1C | -80% |
| COc1cc(NC(=O)COC(=O)/C=C/c2ccc(Cl)cc2Cl)cc(OC)c1 | 5.23% |
| COc1ccc(S(=O)(=O)N2CCCC(C(=O)O)C2)cc1Cl (centres unmarked) | 6.43% |

| SMILES | hERG current change (%, negative = inhibition) at 10uM |
| --- | --- |
| O=C(CCN1CCCCO1)N1CCCC(Nc2cccc(F)c2)C1 (centres unmarked) | 14% |
| O=C(NCC1CCCO1)c1onc(CSc2ccc(F)c(F)c2)c1C(=O)O (centres unmarked) | 1.63% |
| Cc1cc(C)cc(OCC(=O)NC(C)c2ccccc2)c1 (centres unmarked) | 15.2% |
| Cc1ccccc1NC(=O)c1ccc(CN2CCC(Cc3ccccc3)CC2)cc1 | -52.2% |
| COc1ccc(S(N)(=O)=O)cc1C(=O)NCC(C)(C)N1CCCCC1 | -15.2% |
| Nc1nc(CN2CCc3ccccc3C2)nc(Nc2ccccc2)n1 | -51% |
| CCn1cc(C(=O)NCCCN2CCCC(C)C2)c(=O)c2cc(S(=O)(=O)N(C)C3CCCCC3)ccc21 (centres unmarked) | -80.1% |
| CN(CC(=O)Nc1cccc(F)c1)C(=O)CCc1nc2ccccc2c(=O)[nH]1 | 2.42% |
| COc1ccccc1C(=O)Nc1cc(C)ccc1NC(=O)c1ccco1 | -44.4% |
| CC(=O)N1CC(C)Sc2ccc(S(=O)(=O)NCc3ccc(F)cc3)cc21 (centres unmarked) | -49.6% |
| COc1ccc(NC(=O)COC(=O)C2CC(=O)N(Cc3ccc(C)cc3)C2)cc1 (centres unmarked) | -12.7% |
| Cc1ccc(S(=O)(=O)c2ncccc2N)cc1 | 12.4% |
| COc1cc(C(O)P(=O)(OCCC(C)C)c2ccc(N(C)C)cc2)cc(OC)c1OC (centres unmarked) | 10.9% |
| Cc1cc(=O)oc(C)c1C(=O)NCCNC(=O)c1c(C)cc(=O)oc1C | 3.85% |
| Fc1ccc(NC(=S)NCCc2ccccn2)cc1 | 7.88% |
| CSc1nc(=S)n(-c2ccccc2)c(C)c1C(C)=O | 11.9% |
| N#Cc1c(Nc2ccccc2)sc(C(=O)c2ccccc2)c1N | -7.02% |
| Cc1ccn2cc(CNC(=O)c3ccc(Br)o3)nc2c1 | -38.6% |
| CCc1ccc(NC(=S)N(Cc2cccnc2)Cc2ccco2)cc1 | -17.2% |
| CCC1(C)Cc2c(sc3nc(SC)nc(N)c23)CO1 (centres unmarked) | -7.82% |
| Cc1cccc(OCCCCNCc2ccccc2)c1.O=C(O)C(=O)O | -38.1% |
| NS(=O)(=O)c1ccc(CCNC(=O)c2ccc(Cl)cc2[N+](=O)[O-])cc1 | 16.7% |
| O=C(OCC(=O)N1CCN(C(=O)c2ccco2)CC1)c1ccc(Cl)cc1 | -38.7% |

| SMILES | hERG current change (%, negative = inhibition) at 10uM |
| --- | --- |
| O=C(NCC(c1cccs1)N1CCOCC1)c1ccc(Cl)c([N+](=O)[O-])c1 (centres unmarked) | -31.9% |
| COc1ccc(S(=O)(=O)NCC2CCCN(CC(C)(C)C)C2)cc1 (centres unmarked) | 14.9% |
| Cc1ccc(-c2cc(C(=O)N/N=C/C=C/c3ccccc3)n[nH]2)o1 | -7.76% |
| Cc1sc(NC(=O)C2=COCCO2)nc1-c1ccc(Cl)cc1 | 13% |
| COCCn1c(SCC(=O)N2CCCc3ccccc32)nc2cccnc21 | -16.5% |
| CCc1cccc(OCC(O)Cn2c(N3CCCCC3)nc3c2c(=O)[nH]c(=O)n3C)c1 (centres unmarked) | 13.7% |
| COc1ccc(-c2cn(Cc3ccc([N+](=O)[O-])cc3)nn2)cc1 | -9.43% |
| Cc1nc(-c2ccc(Cl)cc2)sc1C1(C)CC(c2ccc(OC(F)(F)F)cc2)=NO1 (centres unmarked) | 10.3% |
| COc1ccc(CNCCc2cccc(F)c2)c2ccccc12.O=C(O)C(=O)O | -74% |
| CCCN=C(C)c1c(-c2ccccc2)[nH]n(-c2nc3ccccc3s2)c1=O | -7.79% |
| CCCCOC(=O)Cn1c(=O)c2c(nc3n2CCCCN3c2ccc(C)cc2)n(C)c1=O | -52.8% |
| COCCn1c(C)cc(C(=O)CSc2nnnn2C2CCCC2)c1C | -69% |
| CC(C)N1CC(O)=C(c2ccccc2)C1=N | -0.355% |
| CN(C)CCNC(=S)Nc1ccc(F)c(F)c1F | 22.3% |
| COc1ccc(CCNC(=S)Nc2cccc3ccccc23)cc1 | -4.42% |
| O=C(CSc1nnc(Cn2nnc(-c3ccccc3)n2)n1-c1ccccc1)Nc1ccc(F)cc1 | 3.55% |
| COc1ccc(/C=N/OCC(=O)NC(c2ccccc2)c2ccccc2)c(OC)c1 | -35.1% |
| CCOc1ccc(C(=O)COC(=O)CN2C(=O)NC3(CCCCC3C)C2=O)cc1 (centres unmarked) | -42.7% |
| O=C1CC2(CCN(C(=O)c3c(F)cccc3F)CC2)Oc2ccccc21 | -34.2% |
| Cc1ccc(C(=O)N/C(=C/c2ccco2)C(=O)NCc2ccco2)cc1 | -12% |
| O=C(CN1CCN(c2ccccc2)CC1)NCc1ccc(F)cc1 | -11% |
| COc1ccc(C2NC(c3ccc(OC)cc3)C([N+](=O)[O-])C(C)(C)C2[N+](=O)[O-])cc1 (centres unmarked) | 41.2% |
| O=C(N/N=C/c1cccnc1)c1ccccc1 | 17.3% |

| SMILES | hERG current change (%, negative = inhibition) at 10uM |
| --- | --- |
| CC(Oc1ccc(F)cc1)C(=O)Nc1cc(S(=O)(=O)N2CCCCC2)ccc1N1CCOCC1 (centres unmarked) | -5.21% |
| COCCCNC(=S)N1CCN(C(c2ccccc2)c2ccccc2)CC1 | 5.04% |
| O=C(NCCc1ccc(Cl)cc1)c1cc(-c2ccncc2)nc2ccccc12 | 4.23% |
| CCOC(=O)C1(Cc2ccccc2)CCCN(Cc2ccccn2)C1 (centres unmarked) | -20.7% |
| O=c1oc2ccccc2c(Nc2ccccc2)c1CN1CCCCC1 | -57.1% |
| O=C(CN1CCN(Cc2ccc3c(c2)OCO3)CC1)Nc1ccc(F)cc1 | -81.7% |
| CCOC(=O)C1(CCc2ccccc2)CCN(Cc2nccn2CC)CC1 | -66.2% |
| Cc1nn(Cc2c(Cl)cccc2Cl)c(Cl)c1C(=O)O | 14.4% |
| CCc1ccc(OCC(=O)N(C)C)c(Br)c1 | -7.33% |
| O=C(/C=C\c1ccco1)Nc1ccc(N2CCN(C(=O)c3ccccc3)CC2)cc1 | -55.7% |
| O=C(NCC1CCN(C(=O)c2cccc([N+](=O)[O-])c2)CC1)c1cccc([N+](=O)[O-])c1 | -53.5% |
| CCOc1ncccc1C(=O)OCC(=O)c1ccc(C)c(C)c1 | -20.2% |
| COc1ccc(CC(=O)O/N=C(\N)Cc2ccc([N+](=O)[O-])cc2)cc1 | -46.5% |
| CC(C)N1CCc2c(sc(NC(=O)c3nc4ccccc4s3)c2C(N)=O)C1.Cl | -45.1% |
| Cn1ncc(Br)c1C(=O)NC1CCCC1 | 24.1% |
| COc1ccc(C2C(C#N)=C(SC)NC3=C2C(=O)CC(C)(C)C3)cc1 (centres unmarked) | -15.4% |
| COc1cc(C(=O)Nc2ccc3nc4n(c(=O)c3c2)CCCCC4)cc(OC)c1OC | -67.7% |
| COc1ccc(F)cc1C(=O)C1CCCN(Cc2cnc(N3CCCC3)s2)C1 (centres unmarked) | -29.4% |
| CC1(NC(=O)Nc2ccccc2)CCS(=O)(=O)C1 (centres unmarked) | -53% |
| c1ccc(COc2ccc(-c3csnn3)cc2)cc1 | -3.17% |
